A number with no mark means an inactive call. Active and inactive are the calls of the source. No stated cut-off is given here; in the data, active means remaining activity below about 50%; inactive means the rest.
target: Phospholipase D1 (Homo sapiens) (UniProt Q13393); test: cellular phospholipase D1 activity inhibition – Calu-1 cells, single concentration (AID 602144); conditions: cellular PLD1 activity, hits give low values;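 further: tested at 200 nM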
Sequence (Q13393 whole entry, looked up): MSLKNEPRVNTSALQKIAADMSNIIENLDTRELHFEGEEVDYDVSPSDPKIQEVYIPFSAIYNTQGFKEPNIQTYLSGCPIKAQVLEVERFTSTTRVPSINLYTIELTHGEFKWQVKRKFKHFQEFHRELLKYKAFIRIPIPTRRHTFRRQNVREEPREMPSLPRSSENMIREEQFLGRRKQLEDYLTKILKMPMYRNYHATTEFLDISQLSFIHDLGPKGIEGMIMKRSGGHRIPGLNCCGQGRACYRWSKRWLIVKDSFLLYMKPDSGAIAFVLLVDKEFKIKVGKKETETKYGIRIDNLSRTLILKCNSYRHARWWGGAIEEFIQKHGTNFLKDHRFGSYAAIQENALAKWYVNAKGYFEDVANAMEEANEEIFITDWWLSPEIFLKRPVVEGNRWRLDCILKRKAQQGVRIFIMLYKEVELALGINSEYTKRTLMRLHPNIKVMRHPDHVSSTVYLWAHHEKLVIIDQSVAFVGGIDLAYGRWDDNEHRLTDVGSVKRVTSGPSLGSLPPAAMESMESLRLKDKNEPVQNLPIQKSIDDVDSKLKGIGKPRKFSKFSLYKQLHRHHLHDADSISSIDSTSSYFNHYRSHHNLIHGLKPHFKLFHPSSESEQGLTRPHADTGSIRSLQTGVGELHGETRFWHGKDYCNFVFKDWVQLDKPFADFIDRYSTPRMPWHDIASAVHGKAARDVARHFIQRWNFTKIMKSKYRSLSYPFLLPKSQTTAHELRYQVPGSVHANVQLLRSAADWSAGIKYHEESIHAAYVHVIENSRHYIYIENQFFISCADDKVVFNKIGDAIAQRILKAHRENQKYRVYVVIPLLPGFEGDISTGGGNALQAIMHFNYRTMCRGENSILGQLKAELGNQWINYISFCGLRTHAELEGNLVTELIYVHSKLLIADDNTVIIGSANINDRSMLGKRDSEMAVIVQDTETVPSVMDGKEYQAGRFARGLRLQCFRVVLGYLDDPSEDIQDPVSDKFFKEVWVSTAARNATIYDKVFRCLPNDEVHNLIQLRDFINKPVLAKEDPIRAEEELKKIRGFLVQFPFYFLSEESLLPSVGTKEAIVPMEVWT
Sequence (Q13393 whole entry, looked up): as above

Compound	remaining activity
O=C(NCCN1CCC(n2c(=O)[nH]c3ccccc32)CC1)N1c2ccccc2C=Cc2ccccc21	92.3%
O=C(NCCN1CCC(n2c(=O)[nH]c3ccccc32)CC1)c1ccc2cccc3c2c1CC3	93.4%
O=C(NCCN1CCC(n2c(=O)[nH]c3ccccc32)CC1)c1ccccc1-c1ccccc1	92.1%
C[C@H](CN1CCC(n2nnc3ccccc32)CC1)NC(=O)c1cnc2ccccc2c1	38.2% (active)

From PubChem BioAssay AID602144 (Vanderbilt Specialized Chemistry Center, 2011)
